Reference: PubChem BioAssay AID1159580 (chemical genetic matrix, 2015)
Several values for one entry are separate records, joined by “and”; a condition that tells them apart may be missing. Identical values can stand only once. About 2,000 (36%) of roughly 5,500 compounds were called active. Inconclusive results (about 18%) are left out. Rule as the data show it: active = normalized growth mostly below about 0.91 (no sharp cut-off); inconclusive = no clear call, values can overlap the other calls; inactive = mostly above about 0.92. Some of the results follow.

Experiment: chemical genetic growth profiling, strain panel (AID 1159580);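 also: tested at 20 µM; growth read once vehicle control cultures reached saturation at 30 °C; 1 = growth at the plate median or of vehicle wells; lower values mean less growth of the strain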
Conditions: growth OD

Measured: normalized growth

CCOC(=O)C1=C(C)NC(C)=C(C(=O)OC)C1c1cccc([N+](=O)[O-])c1 (stereo unspecified)
inactive: S. cerevisiae deletion strains, locus YJL187C, strain SWE1, active compounds read low 1.01 | S. cerevisiae deletion strains, locus YJR043C, strain POL32, active compounds read low 1.01 | S. cerevisiae deletion strains, locus YJR075W, strain HOC1, active compounds read low 0.995 and 0.989 | S. cerevisiae deletion strains, locus YKL009W, strain mrt4, active compounds read low 1.01 | S. cerevisiae deletion strains, locus YKL068W, active compounds read low 0.996 | S. cerevisiae deletion strains, locus YKL085W, strain MDH1 (second series), active compounds read low 0.997 | S. cerevisiae deletion strains, locus YKL085W, strain MDH1, active compounds read low 0.997 | S. cerevisiae deletion strains, locus YKL160W, strain elf1, active compounds read low 1.01 | S. cerevisiae deletion strains, locus YKL190W, strain CNB1, active compounds read low 0.99 | S. cerevisiae deletion strains, locus YKR001C, strain vps1, active compounds read low 1 | S. cerevisiae deletion strains, locus YKR026C, strain gcn3, active compounds read low 0.999 | S. cerevisiae deletion strains, locus YKR091W, strain srl3, active compounds read low 1 | S. cerevisiae deletion strains, locus YLL001W, strain dnm1, active compounds read low 1.02 | S. cerevisiae deletion strains, locus YLL026W, active compounds read low 1 | S. cerevisiae deletion strains, locus YLL041C, strain sdh2, active compounds read low 1.02 | S. cerevisiae deletion strains, locus YLR027C, strain aat2, active compounds read low 1.01 | S. cerevisiae deletion strains, locus YLR039C, strain RIC1, active compounds read low 0.968 | S. cerevisiae deletion strains, locus YLR058C, strain SHM2, active compounds read low 0.999 | S. cerevisiae deletion strains, locus YLR102C, strain apc9, active compounds read low 1 | S. cerevisiae deletion strains, locus YLR221C, strain rsa3, active compounds read low 1.01 | S. cerevisiae deletion strains, locus YLR258W, strain gsy2, active compounds read low 1.01 | S. cerevisiae deletion strains, locus YLR262C, strain YPT6 (second series), active compounds read low 0.959 | S. cerevisiae deletion strains, locus YLR262C, strain YPT6, active compounds read low 0.946 | S. cerevisiae deletion strains, locus YLR268W, strain sec22, active compounds read low 0.984 | S. cerevisiae deletion strains, locus YLR320W, strain mms22, active compounds read low 1 | S. cerevisiae deletion strains, locus YLR330W, strain CHS5, active compounds read low 1.01 | S. cerevisiae deletion strains, locus YLR342W, strain FKS1 (second series), active compounds read low 1.01 | S. cerevisiae deletion strains, locus YLR342W, strain FKS1, active compounds read low 1.01 | S. cerevisiae deletion strains, locus YLR357W, strain rsc2, active compounds read low 1.02 | S. cerevisiae deletion strains, locus YLR370C, strain arc18, active compounds read low 1.01 | S. cerevisiae deletion strains, locus YLR371W, strain rom2, active compounds read low 1.01 | S. cerevisiae deletion strains, locus YLR384C, strain iki3, active compounds read low 0.998 | S. cerevisiae deletion strains, locus YLR418C, strain cdc73, active compounds read low 0.967 | S. cerevisiae deletion strains, locus YML016C, strain PPZ1, active compounds read low 1 | S. cerevisiae deletion strains, locus YML032C, strain rad52, active compounds read low 1.02 | S. cerevisiae deletion strains, locus YML120C, strain ndi1, active compounds read low 1.01 | S. cerevisiae deletion strains, locus YML124C, strain tub3, active compounds read low 1 | S. cerevisiae deletion strains, locus YMR058W, strain fet3, active compounds read low 1.02 | S. cerevisiae deletion strains, locus YMR078C, strain ctf18, active compounds read low 0.999 | S. cerevisiae deletion strains, locus YMR125W, strain sto1, active compounds read low 1.01 | S. cerevisiae deletion strains, locus YMR129W, active compounds read low 0.999 | S. cerevisiae deletion strains, locus YMR205C, strain PFK2, active compounds read low 0.991 | S. cerevisiae deletion strains, locus YMR223W, strain ubp8, active compounds read low 1.01 | S. cerevisiae deletion strains, locus YMR231W, strain pep5, active compounds read low 1.01 | S. cerevisiae deletion strains, locus YMR263W, strain SAP30, active compounds read low 1.01 and 0.981 | S. cerevisiae deletion strains, locus YMR307W, strain GAS1, active compounds read low 0.931 | S. cerevisiae deletion strains, locus YNL067W, strain RPL9B, active compounds read low 0.996 | S. cerevisiae deletion strains, locus YNL071W, strain lat1, active compounds read low 1.01 | S. cerevisiae deletion strains, locus YNL128W, strain TEP1, active compounds read low 0.994 and 1.01 | S. cerevisiae deletion strains, locus YNL153C, strain GIM3, active compounds read low 0.999 and 0.961 | S. cerevisiae deletion strains, locus YNL209W, strain ssb2, active compounds read low 1.01 | S. cerevisiae deletion strains, locus YNL224C, strain SQS1, active compounds read low 0.979 | S. cerevisiae deletion strains, locus YNL233W, strain BNI4, active compounds read low 0.995 | S. cerevisiae deletion strains, locus YNL248C, strain rpa49, active compounds read low 1.01 | S. cerevisiae deletion strains, locus YNL250W, strain rad50, active compounds read low 1.01 | S. cerevisiae deletion strains, locus YNL271C, strain bni1, active compounds read low 1.01 | S. cerevisiae deletion strains, locus YNL298W, strain CLA4, active compounds read low 1.02 | S. cerevisiae deletion strains, locus YNL307C, strain MCK1, active compounds read low 1.01 | S. cerevisiae deletion strains, locus YNL322C, strain KRE1 (second series), active compounds read low 1.01 | S. cerevisiae deletion strains, locus YNL322C, strain KRE1, active compounds read low 1 and 0.995 | S. cerevisiae deletion strains, locus YNR049C, strain mso1, active compounds read low 1.01 | S. cerevisiae deletion strains, locus YNR052C, strain pop2, active compounds read low 1.01 | S. cerevisiae deletion strains, locus YOL006C, strain TOP1, active compounds read low 1.01 | S. cerevisiae deletion strains, locus YOL012C, strain htz1 0.79 | S. cerevisiae deletion strains, locus YOL147C, strain pex11, active compounds read low 1.01 | S. cerevisiae deletion strains, locus YOR001W, strain rrp6, active compounds read low 1.03 | S. cerevisiae deletion strains, locus YOR061W, strain CKA2, active compounds read low 0.988 | S. cerevisiae deletion strains, locus YOR069W, strain VPS5, active compounds read low 0.997 | S. cerevisiae deletion strains, locus YOR070C, strain gyp1, active compounds read low 1.01 | S. cerevisiae deletion strains, locus YOR080W, strain dia2, active compounds read low 1.01 | S. cerevisiae deletion strains, locus YOR083W, strain WHI5, active compounds read low 1 | S. cerevisiae deletion strains, locus YOR106W, strain vam3, active compounds read low 1.01 | S. cerevisiae deletion strains, locus YOR136W, strain idh2, active compounds read low 1.02 | S. cerevisiae deletion strains, locus YOR144C, strain elg1, active compounds read low 1 | S. cerevisiae deletion strains, locus YOR184W, strain ser1, active compounds read low 1.01 | S. cerevisiae deletion strains, locus YOR265W, strain rbl2, active compounds read low 1 | S. cerevisiae deletion strains, locus YOR270C, strain vph1, active compounds read low 1.03 | S. cerevisiae deletion strains, locus YOR290C, strain snf2, active compounds read low 1.01 | S. cerevisiae deletion strains, locus YOR316C, strain cot1, active compounds read low 1 | S. cerevisiae deletion strains, locus YPL051W, strain arl3, active compounds read low 1 | S. cerevisiae deletion strains, locus YPL055C, strain LGE1, active compounds read low 0.95 and 1 | S. cerevisiae deletion strains, locus YPL078C, strain atp4, active compounds read low 1.03 | S. cerevisiae deletion strains, locus YPL106C, strain sse1, active compounds read low 1.04 | S. cerevisiae deletion strains, locus YPL240C, strain hsp82, active compounds read low 1.01 | S. cerevisiae deletion strains, locus YPL241C, strain CIN2, active compounds read low 0.977 | S. cerevisiae deletion strains, locus YPR119W, strain clb2, active compounds read low 1 | S. cerevisiae deletion strains, locus YPR141C, strain kar3, active compounds read low 1 | S. cerevisiae deletion strains, locus YPR163C, strain tif3, active compounds read low 1.01 | S. cerevisiae deletion strains, locus YPR167C, strain met16, active compounds read low 0.998 | S. cerevisiae deletion strains, strain wtn01, active compounds read low 0.987 | S. cerevisiae strains, strain wild type, active compounds read low 0.982
